Screening data as filed in PubChem.
An excerpt weighted towards active compounds, which were near 11% of everything screened.
PNC assembly inh: inhibitors of perinucleolar compartment assembly; PC3M PTB-GFP, PNC prevalence imaging, 16 h; hits give low values; activity change (PNC), negative = inhibition, % at 10 µM; actives 3.1% (n = 140,000); AID 2417;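 active means readout at or below -70, meaning at least 70% loss of cells showing the perinucleolar compartment, a nuclear body marking cancer cells; inconclusive means readout between -30 and a set limit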;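 further: plate controls were DMSO wells for no effect and camptothecin positive control wells for full effect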
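Compounds are pinned in duplicate onto adhered PC3M cells stably expressing GFP-tagged PTB and incubated 16 h at 37 C. Cells are then fixed, nuclei stained with Hoechst, and PNC-positive cells counted.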
ALDH1A1 inh: ALDH1A1 (human) enzyme inhibition | P00352 | Purified ALDH1A1, NADH fluorescence, propionaldehyde substrate | Potency, µM (highest dose often 75.3 µM), without a hit: at the top dose activity, negative = inhibition, usual class: inhibitors | actives 7.3% (n = 220,000) | AID 1030;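 further: potency means the concentration at half of the fitted maximal effect; plate controls were no enzyme wells and a reference inhibitor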
Target sequence (P00352 whole entry, looked up): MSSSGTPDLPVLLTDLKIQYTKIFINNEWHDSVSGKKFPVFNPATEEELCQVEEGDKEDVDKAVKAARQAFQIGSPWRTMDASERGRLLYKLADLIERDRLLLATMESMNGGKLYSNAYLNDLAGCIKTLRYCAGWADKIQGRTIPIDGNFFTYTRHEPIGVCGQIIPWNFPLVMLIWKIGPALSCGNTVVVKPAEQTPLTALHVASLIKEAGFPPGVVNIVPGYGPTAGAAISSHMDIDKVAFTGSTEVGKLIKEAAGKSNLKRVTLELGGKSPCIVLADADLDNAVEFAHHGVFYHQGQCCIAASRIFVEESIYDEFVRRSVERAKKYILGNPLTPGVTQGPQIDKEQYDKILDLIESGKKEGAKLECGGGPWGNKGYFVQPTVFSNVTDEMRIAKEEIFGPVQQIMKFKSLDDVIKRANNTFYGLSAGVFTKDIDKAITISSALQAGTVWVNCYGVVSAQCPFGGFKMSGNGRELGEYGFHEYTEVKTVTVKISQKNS
HPGD inh: inhibitors of human 15-hydroxyprostaglandin dehydrogenase (HPGD); P15428; purified HPGD, NADH fluorescence kinetic, PGE2 substrate; Potency, µM, inactives show top-dose activity change, negative = inhibition, usual class: inhibitors; actives 4.3% (n = 150,000); further: potency means the concentration at half of the fitted maximal effect
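NADH formation kinetics: reaction with 30 uM PGE2 and 1 mM NAD+ (final), 20 nM enzyme, Tris-HCl pH 8 with Tween 20, after 15 min compound preincubation at room temperature. Fluorescence change, last versus first of five reads.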
An asterisk follows results filed as active; i = inactive; u = inconclusive; x = not tested or not shown; [ ] = another dose, or the depositor's remark. Unless noted, the call rests on the fitted dose curve; in most records, active means well fitted inhibition curve with a large enough effect (not every such curve was filed as active); inconclusive means small, poorly fitted or top-dose-only effect, or another doubt; inactive means no such curve, though single readings can be large or run the other way. Unless noted, on the % scale 0 is the no-effect control and ±100 the full control effect.

SMILES	PNC assembly inh	ALDH1A1 inh	HPGD inh
Cc1noc(C)c1COC(=O)c1ccc(S(=O)(=O)N2CCCCC2)cc1	x	-6%	x
CC(=O)Oc1ccc(N2C(=O)C3C4C=CC(CC4)C3C2=O)cc1[N+](=O)[O-] (stereo unspecified)	x	2%	x
C=CCN=c1scc(-c2ccc3c(c2)NC(=O)CO3)n1/N=C(\C)c1ccccn1	x	2.8µM*	x
Cc1ccc(NC(=S)N/N=C/c2c(C)nn(-c3ccccc3)c2N2CCCC2)cc1	-25	u	x
COc1ccc(-c2nc3c(c(=O)[nH]c(=O)n3Cc3ccccc3)n2C)cc1	-8	u	u
Cc1ccc(C(=O)NN2C(=O)/C(=C/c3cn(C)c4ccccc34)SC2=S)cc1	28	6%	-20%
COc1ccc2cc(-c3cc(C(=O)OCC(=O)NC4CCS(=O)(=O)C4)c4ccccc4n3)ccc2c1 (stereo unspecified)	3	u	u
C=CCn1c(N)cc(=O)nc1SCC(=O)Nc1ccc(C)cc1	x	7%	x
COc1cc(SC)ccc1C(=O)NCCOc1ccc(C)c(C)c1	u	-7%	-5%
CC1CC(C)(C)NC(=S)N1CC(=O)NCc1ccc(F)cc1 (stereo unspecified)	x	7%	x
O=C(O)c1cc(-c2ccccc2)n(-c2ccc(Cl)cc2)n1	x	-22%	x
CCOc1ccc(Cc2onc3c2C(=O)CCC3)cc1OCC	x	1%	x
CCCN(CC1CC1)S(=O)(=O)c1ccc(-n2cnnn2)c(OC)c1	-12	21%	-6%
NS(=O)(=O)c1ccc(NC(=S)NCc2cccc(Cl)c2)cc1	-24	3%	x
O=CN1CC(=O)N(c2ccccc2)c2c([nH]c3ccccc23)C1	-11	u	22µM*
C/C(CCN1CCc2nc(-c3ccccc3)c(-c3ccccc3)cc2C1)=N\O[C@@H](C)CN1CCCc2nc(C)c(C)cc21	x	-14%[13.5 µM]	x
O=C1CN(S(=O)(=O)c2ccc(F)cc2)CC(=O)N1CCc1ccccc1	-100*	u	u
CCCNC(=O)CSc1nnc(-c2ccccc2Br)n1-c1cccc(C(F)(F)F)c1	u	2%	x
O=C(/C=C/c1ccc(Br)o1)NC(c1ccccc1)c1ccccc1	u	22µM*	8%
CCc1ccccc1NC(=O)CN(C)C(=O)CSc1nc2cc(Cl)ccc2s1	u	-1%	-11%
CC(=O)Nc1c(C(=O)N2CCOCC2)sc2nc3c(cc12)COC(C)(C)C3	-29	u	-21%
Cc1cccc(Nc2nnc(SCc3cc(=O)n4cc(C)ccc4n3)s2)c1	u	-9%	16µM*
CCOc1ccccc1N(CC(=O)Nc1ccc2c(c1)OCCO2)S(C)(=O)=O	-125*	6%	-9%
CCC(=O)c1cc(F)c(N2CCN(S(=O)(=O)c3ccc(C)cc3)CC2)cc1C	10	-15%	-19%
O=c1cc(-c2ccccc2)[nH]c2ccccc12	u	2%	13µM*
SMILES	PNC assembly inh	ALDH1A1 inh	HPGD inh
CN(C)/C=C(\C#N)C(=O)c1cccc(Oc2ccc(Br)cc2)c1	u	-1%	-19%
O=C(CNc1ccccc1)c1ccc([N+](=O)[O-])cc1	u	3.5µM*	u
CC(=O)Nc1ccc(C(F)(F)F)cc1Cl	x	3%	x
O=C(O)c1ccc(CNCc2c(Cl)cccc2Cl)cc1	33	-2%	-9%
CCCc1ccc(Oc2cn[nH]c2-c2ccc(O)c(C)c2O)cc1	0	5%	18µM*
Cc1cc(NC(=O)c2cnn3c(C(F)F)cc(-c4ccccc4)nc23)no1	-21	u	-11%
COc1ccc2c(c1OC)C(=O)OC2Nc1nc(-c2cc3ccccc3oc2=O)cs1 (stereo unspecified)	-7	u	-25%
CN1CCN(C(=O)C2=C[C@@H](c3coc4ccccc4c3=O)C[C@@H](OCCCCO)O2)CC1	x	1%	x
Cc1cccc(NCc2ccccc2O)c1	6	-30%	22µM*
C=CCSc1nnnn1-c1ccc(OC)cc1	10	2%	5%
C=CCOC(=O)C1=C[C@@H](c2csc3ccccc23)C[C@@H](OCc2ccc(CO)cc2)O1	x	25µM*	x
Cc1cccc(C)c1NC(=O)CSc1ncnc2nc[nH]c12	u	6%	-11%
O=S(=O)(NCC1CCN(S(=O)(=O)c2ccccc2)CC1)c1ccccc1	17	1.6µM*	-2%
CCOC(=O)Nc1sc2nc(C)cc(C)c2c1-n1cccc1	-6	u	-20%
Cc1cc2ccccc2n1CCNC(=O)Cc1ccccc1	9	7%	-7%
CCOc1ccc2c(c1)-c1c(ssc1=S)C(C)(C)N2C(=O)c1ccco1	2	u	-18%
Cc1n(N)c2ccccc2[n+]1CC(=O)c1ccccc1	x	5%	x
CC(C)(C)c1ccc(S(=O)(=O)Nc2ccc(Cc3ccncc3)cc2)cc1	u	1.1µM*	-11%
CCOc1ccc(-c2nnn(CC(=O)N3CCCC(C)C3)n2)cc1 (stereo unspecified)	x	-10%	x
COC(=O)c1ccc(NC(=O)Cn2nnc(-c3cccs3)n2)cc1	x	8%	x
Cc1ccc(-n2nnnc2SCC(=O)Nc2ccccc2N2CCCCC2)cc1C	21	-5%	-13%
